Assay results as given in PubChem BioAssay AID1159580 (chemical genetic matrix, 2015).
Out of some 5,500 compounds screened, about 2,000 (36%) were called active. Not shown: some 18% with an inconclusive outcome. Cut-off read from the data, not from the text of the source: active = normalized growth mostly below about 0.91 (no sharp cut-off); inconclusive = no clear call, values can overlap the other calls; inactive = mostly above about 0.92. This is one part of the list.

Test: chemical genetic growth profiling, strain panel (AID 1159580);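 note: tested at 20 µM; growth read once vehicle control cultures reached saturation at 30 °C; 1 = growth at the plate median or of vehicle wells; lower values mean less growth of the strain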
Details: S. cerevisiae deletion strains, growth OD

Measured: normalized growth

O=C1OC(CN2CCOCC2)CN1/N=C\c1ccc([N+](=O)[O-])o1 (stereo not drawn)
inactive: locus YHR030C, strain SLT2, hits give low values 0.93 | locus YHR079C, strain IRE1, hits give low values 0.948 | locus YJL095W, strain BCK1, hits give low values 0.952 | locus YJR066W, strain TOR1, hits give low values 0.844 | locus YLR113W, strain HOG1, hits give low values 1.03 | locus YNL183C, strain NPR1, hits give low values 0.856 | locus YOR231W, strain MKK1, hits give low values 0.931 | locus YPL256C, strain CLN2, hits give low values 0.961
